Reference: PubChem BioAssay (NCATS)
Inconclusive results are not listed. Entries that show only a call come without a potency. Active and inactive are the calls of the source. Calls come from the whole dose curve; as a rule, active = well fitted inhibition curve with a large enough effect; inconclusive = small, poorly fitted or top-dose-only effect; inactive = no such curve, though single readings can be large or run the other way.

Columns and labels:
[1] = test system: Zika virus NS2B-NS3 protease (unlinked complex); test: Primary screen GU Rhodamine qHTS for Zika virus inhibitors: Unlinked NS2B-NS3 protease assay (AID 1347159); note: nearly all actives have a fitted effect of over 60% in size
Summary of the method: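 Percent inhibition came from the 15-min rise in Rhodamine110 fluorescence (1.5 microM substrate, ~15% conversion), normalized to no-inhibitor and no-enzyme wells and Hill-fitted. Unlinked protease, 25 nM, pH 8.0 Tris buffer; compounds up to 114 microM, 15-min preincubation.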

[2] = test system: Zika virus NS2B-NS3 protease (linked construct); test: Primary screen NINDS Rhodamine qHTS for Zika virus inhibitors (AID 1347160); note: nearly all actives have a fitted effect of over 55% in size
Summary of the method: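 Rhodamine110-peptide cleavage (1.5 µM substrate) by 25 nM linked NS2B-NS3 enzyme at pH 8.0 (Tris, Tween 20), after 15 min RT preincubation with compounds; 15-min fluorescence change normalized to controls and Hill-fitted.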

| Compound | Potency [1] | Potency [2] |
| --- | --- | --- |
| O=C(NCCCNc1nc(Nc2cccc(CN3CCOCC3)c2)ncc1C1CC1)C1CCC1 | inactive | inactive |
| Cc1ccc(S(=O)(=O)N2CCC[C@H]2c2ccc(F)cc2)cc1 | inactive | inactive |
| O=c1[nH]c2ccccc2n1CCN1CCN(c2cccc(C(F)(F)F)c2)CC1 | inactive | inactive |
| OC[C@H]1O[C@@H](OC/C=C/c2ccc(O)cc2)[C@H](O)[C@@H](O)[C@@H]1O | inactive | inactive |
| C/C=C(/C=C(C)/C=C/C=C/C=C(\C)C(=O)C12OC1C(O)(CCO)NC2=O)C(=O)OC (configuration not stated) | inactive | inactive |
| CC(=O)O[C@@H]1[C@@H](O)[C@H](O[C@@H]2[C@@H](O)[C@@H](O)[C@H](O[C@H]3[C@H](O[C@H]4[C@H](O[C@H]5CC[C@@]6(C)C(CC[C@]7(C)C6CC=C6[C@@H]8CC(C)(C)CC[C@]8(C(=O)O)CC[C@]67C)[C@]5(C)CO)O[C@H](CO)[C@@H](O)[C@@H]4O)OC[C@@H](O)[C@@H]3O)O[C@H]2C)OC[C@H]1O (some centres not stated) | inactive | inactive |
| COc1cc(O)c2c(c1)C1OC1C[C@H](O)[C@H](O)C(=O)/C=C\C[C@H](C)OC2=O (some centres not stated) | inactive | inactive |
| C[C@@H](NC(=O)C(=O)c1c[nH]c2ccc([N+](=O)[O-])cc12)c1ccccc1 | inactive | inactive |
| COc1ccc2c(c1)C(C(=O)N(Cc1ccc(N(C)C)cc1)c1ccc(C(C)C)cc1)CCC2 (configuration not stated) | inactive | inactive |
| CC(C)CCCCC(=O)N[C@@H](CO)C(=O)N[C@@H](CC(C)C)C(=O)[C@@]1(CO)CO1 | inactive | inactive |
| Cc1ccnn1-c1ccc(C(=O)N2CCN(S(=O)(=O)c3ccc(Cl)c(C(F)(F)F)c3)CC2)cc1 | inactive | inactive |
| COc1cc(NC(=O)c2cccc(-n3cc(NC(=O)Nc4cccc(C)c4)cn3)c2)cc(OC)c1OC | inactive | inactive |
| COc1ccccc1OCCNCC(O)CCOc1cccc2[nH]c3ccccc3c12 (configuration not stated) | inactive | inactive |
| Cc1[nH]c2ccccc2c1CCNC(=O)c1cccs1 | inactive | inactive |
| C=C1C(=O)OC2/C=C(\CO)CC/C=C(\C=O)C(OC)C(OC(=O)C(C)CC)C12 (configuration not stated) | inactive | inactive |
| N#CC(CCCN1CCC(O)(c2ccc(Cl)cc2)CC1)(c1ccccc1)c1ccccc1 | inactive | inactive |
| Fc1ccc(CN2CCC(Nc3ccc(C(F)(F)F)nn3)CC2)cc1F | inactive | inactive |
| O=c1cc(N2CCN(c3cccc(C(F)(F)F)c3)CC2)[nH]c(=O)n1C1CCCCC1 | inactive | inactive |

| Compound | Potency [1] | Potency [2] |
| --- | --- | --- |
| O=C(Nc1cccnn1)N1CCN(c2nccc(-c3ccc(F)c(F)c3)n2)CC1 | inactive | inactive |
| Nc1c(S(=O)(=O)c2ccccc2)c2nc3ccccc3nc2n1-c1ccc(F)cc1 | inactive | inactive |
| Nc1ncnc2c1c(-c1ccc(Oc3ccccc3)cc1)nn2[C@@H]1CCCNC1 | inactive | inactive |
| C=C1C(=O)OC2CC(C)C(CCC(C)=O)=CCC12 (configuration not stated) | inactive | inactive |
| Cc1cn(CCN2CCN(c3ccccc3-c3cc(C#N)cc(C(=O)NCCCN4CCCC4)c3)CC2)c2ccccc12 | inactive | inactive |
| CS(=O)(=O)Nc1ccc2oc3c(OC(F)F)ccc(C(=O)Nc4c(Cl)cncc4Cl)c3c2c1 | inactive | inactive |
| COc1ccc(-c2cc3onc(-c4ccncc4)c3c(=O)n2C)cc1 | inactive | inactive |
| COc1ccc(Oc2c(Cl)cnn(-c3cc(C)cc(C)c3)c2=O)cc1 | inactive | inactive |
| CC(=O)Nc1cccc(Nc2ncnc(N3CCC(OCc4ccc(OC(F)(F)F)cc4)CC3)n2)c1C | inactive | inactive |
| COc1cc(N2CCC(N)CC2)ccc1Nc1ncc(Cl)c(-c2c[nH]c3ccccc23)n1 | inactive | inactive |
| Cc1cc(CS(=O)(=O)c2ccccc2)cc(OCc2ccc(CN3CCCC3CO)cc2)c1 (configuration not stated) | inactive | inactive |
| O=C(NC1(c2ccccc2)CC1)c1c(CN2CCC(N3CCCCC3)CC2)c(-c2cccc(C(F)(F)F)c2)nc2cc(Br)ccc12 | inactive | inactive |
| O=C(Nc1ccccc1Cl)c1cnc2ccc(C3CCNCC3)cn12 | inactive | inactive |
| O=C(NC[C@H]1CN(c2ccc(N3CCOCC3=O)cc2)C(=O)O1)c1ccc(Cl)s1 | inactive | inactive |
| CC(C)c1ccc(NC(=O)Cn2cnc3c2c(=O)n(C)c(=O)n3C)cc1 | inactive | inactive |
| C=CCCN1CCC2(CC1)CN(C(=O)c1c(F)cccc1F)c1ccc(Cl)cc12 | inactive | inactive |
| CCCC(=O)C1(c2ccccc2)CCN(C(=O)[C@@H](Cc2ccc(OC)cc2)NC(=O)[C@@H](N)Cc2cncn2C)CC1 | inactive | inactive |
| N#Cc1cc(CN2CCC(Nc3ncnc4sc(Cl)cc34)CC2)ccc1F | inactive | inactive |
